High-throughput results from PubChem BioAssay.
The full list was thinned out, with hits kept by preference.
Shiga toxin inh: inhibitors of Shiga toxin in Vero cells; Vero cells, Shiga toxin protein synthesis inhibition reporter; inhibition, % at 38.7 µM; 290,000 compounds, 9.2% hits; AID 2315; in the data active means inhibition mostly above about 28%, no sharp cut-off; inactive means mostly below about 43%
Tb PYK inh: inhibitors of Trypanosoma brucei pyruvate kinase; 410,000 compounds, 0.12% hits; Potency, µM (highest dose often 76.8 µM), usual class: inhibitors; TbPYK enzyme, Kinase-Glo Plus ATP luminescence, 45 min; Q57TT1; further: nearly all actives have a fitted effect of over 50% in size
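Luminescent Kinase-Glo Plus end-point after 45 min room-temperature reaction of T. brucei pyruvate kinase started with 130 uM ADP (final). Buffer TEA 50 mM pH 7.2 with KCl, MgCl2, BSA, Tween-20; titration-based qHTS with fitted concentration-effect curves.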
Giardia FBPA inh: blocks Giardia fructose-bisphosphate aldolase activity. A8B2U2. purified Giardia FBPA. Potency, µM (titrated, usually from 59.6 µM), actives largely listed as inhibitors. 290,000 compounds, 0.71% hits. AID 2451; further: nearly all actives have a fitted effect of over 55% in size
Target sequence (A8B2U2 whole entry, looked up): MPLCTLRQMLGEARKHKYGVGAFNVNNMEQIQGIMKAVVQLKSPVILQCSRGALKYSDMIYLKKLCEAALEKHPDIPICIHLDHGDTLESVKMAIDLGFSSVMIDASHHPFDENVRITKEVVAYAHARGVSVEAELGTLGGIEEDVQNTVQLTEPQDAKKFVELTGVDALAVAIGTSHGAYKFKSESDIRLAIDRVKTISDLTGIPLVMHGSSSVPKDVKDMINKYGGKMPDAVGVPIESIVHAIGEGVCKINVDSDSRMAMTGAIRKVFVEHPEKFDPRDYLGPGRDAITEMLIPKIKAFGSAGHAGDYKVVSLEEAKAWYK
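Giardia FBPA (40 nM reagent) was preincubated 10 min at RT with compound (up to 57.5 uM final), then substrate plus GAPDH/TPI/NAD/arsenate coupling system with diaphorase/resazurin was added; resorufin fluorescence (525/598 nm) was read after 20 min.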
LmPK inhibitor: LmPK (Leishmania mexicana) enzyme inhibition. Q27686. purified LmPK, Kinase-Glo ATP luminescence, 1 h. Potency, µM (titrated, usually from 57.5 µM), most hits filed as inhibitors. 290,000 compounds, 0.37% hits. AID 1721
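ATP generated from ADP (0.1 mM) and PEP (0.5 mM) by 0.1 nM LmPK over 1 h at room temperature (pH 7.2 imidazole buffer) was detected by coupled luciferase luminescence. Values were normalized to uninhibited and no-enzyme wells.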
RE007 growth inh: less growth of the S. pombe RE007 Vpr strain; 360,000 compounds, 0.21% hits; AID 651644; S. pombe RE007 Vpr strain, BacTiter-Glo ATP luminescence, 24 h; Potency, µM (series often up to 92.2 µM), actives largely listed as inhibitors; active means well fitted falling curve with a large enough effect; inconclusive means small, poorly fitted or top-dose-only effect; inactive means no such curve, though single readings can be large or run the other way; further: nearly all actives have a fitted effect of over 50% in size
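Fission yeast RE007 carrying one integrated HIV-1 vpr copy, seeded at OD 0.01 in PMG+AL medium with 23 nL pinned compound. Grown 24 h at 30 degrees; viability read by BacTiter-Glo luminescence after 5 min.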
Cycloheximide cs: affects cycloheximide protein synthesis inhibition readout, counter-screen | 300,000 compounds, 12% hits | AID 2314 | max response, % | cell reporter, cycloheximide protein synthesis inhibition counterscreen; in the data active means max response mostly above about 13%, no sharp cut-off; inactive means mostly below about 14%; further: read at 38.3 µM for the half of the compounds with a filed dose
Numbers stand for hits. Unless noted, the call rests on the fitted dose curve; in most records, active means well fitted curve in the direction sought with a large enough effect; inconclusive means small, poorly fitted or top-dose-only effect, or another doubt; inactive means no such curve, though single readings can be large; an effect the other way counts as inactive or inconclusive.

Cn1nc(C(F)(F)F)c(/C=N/OC(=O)c2ccccc2)c1Cl was read as Shiga toxin inh inactive, Tb PYK inh inactive, Giardia FBPA inh inactive, LmPK inhibitor inactive, RE007 growth inh inactive and Cycloheximide cs inactive.
`O=c1c2sccc2nc(SCc2cc(=O)n3cc(Cl)ccc3n2)n1Cc1ccccn1` gave Shiga toxin inh 82, Tb PYK inh inactive, Giardia FBPA inh inactive, LmPK inhibitor inactive, RE007 growth inh inactive and Cycloheximide cs 41.
For COCCN(C(=O)c1ccc(OC2CCN(S(=O)(=O)N(C)C)CC2)cc1)C(C)C the results were Shiga toxin inh inactive, Tb PYK inh inactive, Giardia FBPA inh inactive, LmPK inhibitor inactive, RE007 growth inh inactive and Cycloheximide cs 10.8.
Screening Cc1nc(-c2cccc(Cl)c2)n[nH]1 returned Shiga toxin inh 104, Tb PYK inh inactive, Giardia FBPA inh inactive, LmPK inhibitor inactive, RE007 growth inh inactive and Cycloheximide cs 23.
For O=C(Nc1ccc2c(c1)C(=O)NC2=O)c1cccc(Cl)c1 the results were Shiga toxin inh inactive, Tb PYK inh inactive, Giardia FBPA inh inactive, LmPK inhibitor inactive, RE007 growth inh inactive and Cycloheximide cs inactive.
Screening CCOc1ccccc1Oc1ncnc2c1oc1ccccc12 returned Tb PYK inh inactive.
Cc1ccc(Cl)cc1NC(=O)c1oc2c(c1C)-c1[nH]ncc1CC2 was read as Tb PYK inh inactive.
CN(C)/C=C/C(=O)c1cccc(Oc2ncccn2)c1 was read as Shiga toxin inh inactive, Tb PYK inh inactive, Giardia FBPA inh inactive, LmPK inhibitor inactive, RE007 growth inh inactive and Cycloheximide cs inactive.
Screening CCC(CC)C(=O)N1CC(=O)Nc2ccc(F)cc2C1c1ccc(F)cc1 (centres undefined) returned Shiga toxin inh inactive, Tb PYK inh inactive, Giardia FBPA inh inactive, LmPK inhibitor inactive, RE007 growth inh inactive and Cycloheximide cs inactive.
`Cc1ccc(NC(=O)Nc2ccc3c(c2)C(=O)OC3)cc1Cl` gave Shiga toxin inh inactive, Tb PYK inh inactive, Giardia FBPA inh inactive, LmPK inhibitor inactive, RE007 growth inh inactive and Cycloheximide cs inactive.
`COc1ccccc1-c1ccc(NC2CCCC2)nn1` gave Shiga toxin inh 55, Tb PYK inh inactive, Giardia FBPA inh inactive, LmPK inhibitor inactive, RE007 growth inh inactive and Cycloheximide cs 24.
Screening CC(C)CC1(C)NC(=O)N(CC(=O)NC(=O)Nc2ccc3c(c2)OCCO3)C1=O (centres undefined) returned Shiga toxin inh 48, Tb PYK inh inactive, Giardia FBPA inh inactive, LmPK inhibitor inactive, RE007 growth inh inactive and Cycloheximide cs 58.
Screening Cc1cc(SCC(=O)c2cccs2)nc2ccccc12 returned Shiga toxin inh 73.4, Tb PYK inh inactive, Giardia FBPA inh inactive, LmPK inhibitor inactive, RE007 growth inh inactive and Cycloheximide cs 42.3.
Screening Cc1ccc(-n2ncc3c(SCc4ccccn4)ncnc32)c(C)c1 returned Shiga toxin inh 110, Tb PYK inh inactive, Giardia FBPA inh inactive, LmPK inhibitor inactive, RE007 growth inh inactive and Cycloheximide cs 44.
For O=C(COC(=O)c1n[nH]c2ccccc12)c1cccc(Br)c1 the results were Shiga toxin inh inactive, Tb PYK inh inactive, LmPK inhibitor inactive, RE007 growth inh inactive and Cycloheximide cs 18.4.
Screening O=C(OCC(=O)N1CCCC1=O)c1nc(Cl)c(Cl)c(Cl)c1Cl returned Shiga toxin inh inactive, Tb PYK inh inactive, Giardia FBPA inh inactive, LmPK inhibitor inactive, RE007 growth inh inactive and Cycloheximide cs inactive.
`CCOC(=O)N/N=C/c1cn(CCCOc2ccc(C)cc2)c2ccccc12` gave Shiga toxin inh 42, Tb PYK inh inactive, Giardia FBPA inh inactive, LmPK inhibitor inactive, RE007 growth inh inactive and Cycloheximide cs 64.
For COc1ccccc1C(=O)Nc1cccc2cccnc12 the results were Shiga toxin inh inactive, Tb PYK inh inactive, Giardia FBPA inh inactive, LmPK inhibitor inactive, RE007 growth inh inactive and Cycloheximide cs 39.
CC(C)COc1ccc(C(=O)N2CCC(c3nc4ccccc4s3)CC2)cc1 was read as Tb PYK inh inactive.
`O=C(Cc1ccsc1)NNC(=O)c1ccc(F)cc1` gave Tb PYK inh inactive and RE007 growth inh inactive.
For O=C1NCC2=C1C(c1ccc(Br)cc1)Nc1ccccc1N2 (centres undefined) the results were Shiga toxin inh 77.4, Tb PYK inh inactive, Giardia FBPA inh inactive, LmPK inhibitor inactive, RE007 growth inh inactive and Cycloheximide cs 21.9.
`COc1ccc(N2C(=O)CC(N3CCCC4CCCCC43)C2=O)cc1` (centres undefined) gave Shiga toxin inh inactive, Tb PYK inh inactive, Giardia FBPA inh inactive, LmPK inhibitor inactive, RE007 growth inh 7.1µM and Cycloheximide cs inactive.
